# Test results published in the supplement of paper PMC10338343.
# ± gives the standard deviation.
# Test system: MILI (PIWIL2) piRISC loaded with piRNA #1 (26 nt)
# Assay: pre-steady-state target cleavage rate (min^-1); guide: piRNA #1 5'p-UGAGGUAGUAGGUUGUAUAGUAUCCA; MIWI and MILI are mouse PIWI proteins and EfPiwi is from a freshwater sponge; tags in brackets are library labels; higher = faster piRNA-guided slicing of the target
# Details: auxiliary factor: 500 nM mouse GTSF1
# Summary of the method: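 The pre-steady-state cleavage rate was derived from a burst-and-steady-state fit of Cleave-'n-Seq data. For these assays, 1 nM active affinity-purified piRISC loaded with a single synthetic guide was mixed with […] a transcribed, DNA-blocked target RNA library in HEPES–potassium acetate buffer at 33 °C, with or without 500 nM GTSF1 partner protein, for 0–8 or 0–960 min. Sequencing counts of uncleaved targets were normalised to depth and to weakly complementary targets, and k3 was capped at 0.0001 min^-1 after three trials were pooled.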
# 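Further: 1 nM active piRISC with 0.1 nM target library at 33 °C single turnover.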
row,Sequence,pre-steady-state target cleavage rate
1,GGAGAGGAUACUAUAGAACCUACAACCUCA,0.00427 ± 0.0024
2,GGAGACCUAUGUAUACAUCCUACUACGUCA,0.0275 ± 0.0061
3,GGAGACCUAUGAUAUGUUCCUACUACCAGA,< 0.0001
4,GGAGACCUAUCAAUAGAACCUACUACCUCA,0.0159 ± 0.0039
5,GGAGACGAUACUUUACUACCUACUACCUCA,0.179 ± 0.012
6,GGAGACCUAUGAUAUGAACGAACUACCUCA,< 0.0001
7,GGAGACCUAUCUUUACAACCUUCUACCUCA,0.00489 ± 0.0025
8,GGAGACCUAUGUUUACAACGUACUACCUCA,0.00618 ± 0.0026
9,GGAGACCUAUGUAUACAUGCUACUACCUCA,0.0469 ± 0.007
10,GGAGACCUAUGUAUACAACAUACUACCUCA,0.0179 ± 0.0028
11,GGAGACCUAACUAUACAACCUACUACUCA,0.141 ± 0.033
12,GGAGACCUAUGAAUACAUCCUACAACCUCA,0.0119 ± 0.0025
13,GGAGACCUUACUAUACAACCUACAUGGAGA [g8:g22:cont:t1A],0.00299 ± 0.0029
14,GGAGACCAUACAAUACAACCUACUACCACA,0.177 ± 0.022
15,GGAGACCUUACUAUACAACCAACAACCUCA,0.00353 ± 0.0022
16,GGAGACCUAACUUUACAACCUACUUCCUCA,0.0099 ± 0.0053
17,GGAGACCUAUGAUUACUACCUACAACCUCA,0.00398 ± 0.0024
18,GGAGACCUAUCUAUACAACCUUCUACCACA,0.00592 ± 0.0023
19,GGAGUGGUUACUAUACAAGCUACUACCUCA,0.213 ± 0.016
20,GGAGACCUAUCUAUACAUCCUACAACCUCA,0.165 ± 0.014

row,Sequence,pre-steady-state target cleavage rate
1,GGAGACCUAUGAUUACAUCCUACUACGUCA,0.00263 ± 0.0026
2,GGAGACCUAUCUAAACAACCUUCUACCUCA,0.00634 ± 0.0024
3,GGAGAGGAUACUAUACAAGGAACUACCUCA,0.00442 ± 0.002
4,GGAGACCUAUGUAUACAACCUACUUCGUCA,0.0106 ± 0.0032
5,GGAGACCUAUGAUAGCAACCUACUACCUCA,0.00366 ± 0.0022
6,GGAGAGGAUUCUAUACAACCUAGUACCUCA,0.0548 ± 0.0098
7,GGAGACCAUACUAAUCAACCUACUACCUCA,0.17 ± 0.019
8,GGAGACCUAUGUAAACAACCUACUUCCUCA,0.00599 ± 0.002
9,GGAGACCUAUGAAUACAACCUACUACCUCA [g2:g18:cont:t1A],0.00878 ± 0.0033
10,GGAGACCUAUGAAUACAACCUACGUACCUCA,0.00396 ± 0.0023
11,GGAGUGGAUACUAUACAACCUACUUGGUCA,< 0.0001
12,GGAGACCUAUGUAUACAACCUUCAACCUCA,0.00276 ± 0.0024
13,GGAGACCUAUGAAUACAACCUACCACCUCA,0.00506 ± 0.0036
14,GGAGACCUAUGUAUACAACCUAGUUCCUCA,0.00347 ± 0.003
15,GGAGACCUAUCUAUAGAACCUACAACCUCA,0.00275 ± 0.0025
16,GGAGACCUAUGAUAUGUUCCUACUACCUCU [g2:g12:cont:t1U],< 0.0001
17,GGAGACCUAUCUAUACAACUACUACCUCA,0.00292 ± 0.0024
18,GGAGACCUAACUUUUCAACCUACUACCUCA,0.0456 ± 0.014
19,GGAGACCUAUGAAUACAACCUACUACCUAA,0.00505 ± 0.0032
20,GGAGACCUAACUAUACAAGCUACUAGCUCA,0.159 ± 0.042
